Out of some 96,000 compounds screened, about 20,000 (21%) were called active. The list is a sample of the results. A number with no mark means an inactive call.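 The calls were made as follows: active = CYP2C19 inhibition above a set limit at 5 µM in the primary screen (cut at about 50% in these data); inactive = the rest.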
The compounds below were run against Cytochrome P450 2C19 (Homo sapiens) (UniProt P33261) (assay: blockers of cytochrome P450 2C19 activity – biochemical, luminescence, ADME assay, primary screen (AID 778;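 also: plate controls were negative control wells for no effect and 2.5 mM tranylcypromine positive control for full effect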)). Details: CYP2C19 Supersomes, luciferin-H EGE luminescence, 30 min; at 5 µM; stronger effect = higher value.
Chain of Cytochrome P450 2C19 (Homo sapiens) (P33261 whole entry, looked up): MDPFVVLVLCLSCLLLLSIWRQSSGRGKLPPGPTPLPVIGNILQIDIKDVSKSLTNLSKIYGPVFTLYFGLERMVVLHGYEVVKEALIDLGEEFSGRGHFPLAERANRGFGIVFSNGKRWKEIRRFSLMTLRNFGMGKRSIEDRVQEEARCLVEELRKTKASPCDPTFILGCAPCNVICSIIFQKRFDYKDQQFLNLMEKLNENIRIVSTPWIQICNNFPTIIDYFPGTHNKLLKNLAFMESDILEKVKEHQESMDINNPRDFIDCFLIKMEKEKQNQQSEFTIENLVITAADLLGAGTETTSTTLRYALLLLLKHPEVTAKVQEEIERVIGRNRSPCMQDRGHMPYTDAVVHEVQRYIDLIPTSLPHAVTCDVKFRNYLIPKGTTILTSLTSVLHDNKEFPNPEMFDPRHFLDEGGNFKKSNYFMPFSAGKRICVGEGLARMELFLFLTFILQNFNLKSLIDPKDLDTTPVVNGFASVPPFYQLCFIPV

| SMILES | inhibition |
| --- | --- |
| CCN1CCN(c2ccc([N+](=O)[O-])cc2C(=O)c2ccc(Cl)cc2)CC1 | 5.8% |
| O=C(c1ccccc1)c1cc(-c2ccccn2)c(N2CCOCC2)s1 | 14.1% |
| CN1CCCN(S(=O)(=O)c2ccc3c(c2)OCCO3)CC1 | -1.5% |
| O=C(O)c1ccc(COc2c(F)c(F)cc(F)c2F)o1 | -3.2% |
| CCCNC(=O)C1CC(=O)N(c2ccc(OCC(=O)Nc3cccc(C)c3C)cc2)C1 (stereo not given) | -17.2% |
| CCc1nnc(NS(=O)(=O)c2ccc(NS(=O)(=O)c3ccccc3)cc2)s1 | -6.3% |
| CCCc1nc2ccccc2c(C(=O)OCC(=O)c2ccc3c(c2)NC(=O)CO3)c1CC | -9.7% |
| CC(=O)Nc1ccc(S(=O)(=O)Nc2ccc(N3CCOCC3)c(F)c2)cc1 | 93.5% (active) |
| Cn1c(SCC(=O)Nc2cccc(O)c2)nnc1-c1ccc(S(=O)(=O)N2CCOCC2)cc1 | 2.3% |
| Cc1cccc(N(CC(=O)N2CCOCC2)S(C)(=O)=O)c1 | 3.3% |
| COc1ccc(S(=O)(=O)Nc2ccc3c(c2)OCO3)cc1Cl | 100% (active) |
| CCCC(NS(=O)(=O)c1ccc(OC)cc1)C(=O)O (stereo not given) | -12.7% |
| CC1CCc2c(sc3nc4n(c(=O)c23)CCS4)C1 (stereo not given) | -6.7% |
| Cc1c(Cl)c([N+](=O)[O-])nn1Cc1ccc(C(=O)N/N=C\c2cc(Cl)ccc2O)o1 | 31.1% |
| O=C1CC2(CCCCC2)Oc2ccc(OCC(=O)N3CCOCC3)cc21 | -3.8% |
| CCc1ccccc1NC(=O)c1cccs1 | -1% |
| CCn1c(Cc2ccccc2)nnc1SCc1nc2ccccc2c(=O)[nH]1 | 70.3% (active) |
| CCN1CCN(C(=O)c2cc3cc4ccc(OC)cc4nc3s2)CC1 | -9.4% |
| O=S1(=O)CCN(Cc2ccccc2Cl)CC1 | 35.5% |
| CCN(c1ccccc1)S(=O)(=O)c1ccc(NC(=O)C(C)(C)C)cc1 | 9.3% |
| O=C(Nc1ccc(Cl)cc1)c1ccsn1 | 25.4% |
| O=C(CNC(=O)c1ccccc1)NCC(=O)OCc1ccc(Cl)cc1 | 7.3% |
| COC(=O)c1cn(CC(=O)NCc2cccs2)c2ccccc12 | 71.1% (active) |
| COc1ccc2oc(=O)c(C(=O)N3CCCc4ccccc43)cc2c1 | 10.2% |
| Cc1cccc(-c2noc(-c3ccc(F)cc3)n2)c1 | 32.6% |

| SMILES | inhibition |
| --- | --- |
| O=C(c1cccs1)N1CCCC(c2nc(-c3ccc(F)cc3)no2)C1 (stereo not given) | 64% (active) |
| CCOC(=O)CN(C(=O)CN1CCOCC1)c1ccc(Br)cc1 | 64.6% (active) |
| COc1ccccc1CSc1nc2ccccc2[nH]1 | 51.7% (active) |
| Cc1ccc(C)c(NC(=O)C2Cc3ccccc3CN2C(=O)OCc2ccccc2)c1 (stereo not given) | 62.3% (active) |
| O=C(c1cccs1)N1CCC(c2nc3ccccc3s2)CC1 | 35.6% |
| CCCn1c(SCC(=O)c2ccc3c(c2)OCCO3)nnc1C(C)C | 16.5% |
| CC(=O)N1Cc2ccccc2CC1C(=O)O (stereo not given) | -21.6% |
| CC(C)(CSc1nncn1/N=C/c1ccco1)NS(=O)(=O)c1ccc(Cl)cc1 | 53.3% (active) |
| CC(CO)N1CCS(=O)(=O)CC1 (stereo not given) | -1.3% |
| CC(=O)Nc1ccc(NC(=O)c2sc3nc4c(c(-c5ccc(C)cc5)c3c2N)CCC4)cc1 | -6.7% |
| Cc1cc(=O)oc2ccc(OCC(=O)O)cc12 | 3.3% |
| C=C(C)Cn1c(N2CCCC2)nc2c1c(=O)[nH]c(=O)n2C | -8.1% |
| C=CCN1C(=O)C(O)(CC(=O)c2ccc(Cl)cc2)c2ccccc21 (stereo not given) | 89.1% (active) |
| Cc1ccc(C(=O)NCC2CCCO2)o1 (stereo not given) | -1.3% |
| Cc1ccc(O)c(CNc2nc3ccccc3n2C)c1 | 39.6% |
| Cc1ccc(-c2nnc(SC(C)C#N)n2N)cc1 (stereo not given) | 9% |
| CC1CN(c2nc(-c3ccccc3)nnc2-c2ccccc2)CC(C)O1 (stereo not given) | -3.1% |
| COc1cc(/C=N/Nc2nn3cnnc3c3ccccc23)cc(OC)c1OC | 18.8% |
| COc1ccc(-c2nnn(Cc3nc(N)nc(N4CCCCC4)n3)n2)cc1 | 65.2% (active) |
| CCOc1ccc(NC(=O)CCS(=O)(=O)c2cccc3nsnc23)cc1 | 44.4% |
| O=C(c1ccco1)N1CCN(CC(=O)N(C2CCCCC2)C2CCS(=O)(=O)C2)CC1 (stereo not given) | -21.3% |
| N#CCCN1CCN(S(=O)(=O)c2ccc(S(=O)(=O)N3CCCC3)cc2)CC1 | -7.1% |
| CCOC(=O)N1CCN(C(=O)c2nn(-c3ccc(C)cc3)c(=O)c3c2c2ccccc2n3C)CC1 | -2.9% |
| CCC(=O)NC(=Nc1nc2ccccc2s1)NC(=O)CC | -0.9% |
| Cc1cccc(N2CCN(C(=O)C3CCN(S(=O)(=O)c4cnc[nH]4)CC3)CC2)c1C | 7.9% |

| SMILES | inhibition |
| --- | --- |
| COc1cc(OC)cc(C(=O)NC2CCN(C(=O)N3c4ccccc4Sc4ccccc43)CC2)c1 | 5.8% |
| CCOC(=O)N1CCN(C(c2cccnc2)c2ccc3cccnc3c2O)CC1 (stereo not given) | 48% |
| COc1cc(NS(=O)(=O)c2ccc(NC(C)=O)cc2)cc(OC)c1 | 98% (active) |
| C=CCOc1ccc(C2/C(=C(\O)c3c(C)[nH]c(C(=O)OC)c3C)C(=O)C(=O)N2CCN(C)C)cc1 (stereo not given) | 2.1% |
| CCCCCCc1cc2cc(-c3nnc(-c4ccccc4)o3)c(=O)oc2cc1O | 27.4% |
| CCOc1ccc2[nH]c(=O)c(CN(Cc3nnnn3Cc3ccccc3)CC3CCCO3)cc2c1 (stereo not given) | 8.7% |
| O=C1CSC(c2cccc(F)c2)N1c1ccc(O)cc1 (stereo not given) | 26.3% |
| CCNC(=O)N1CCNC(=O)C1CC(=O)Nc1ccc(C(=O)OCC)cc1 (stereo not given) | 3.6% |
| Cc1occc1C(=O)Nc1cccc(Cn2cccn2)c1 | 57% (active) |
| CC(=O)Nc1ccc(NS(=O)(=O)c2cc(C)sc2C)cc1 | 93.5% (active) |
| Cc1cc(NC(=O)COn2nnc3ccccc32)no1 | 28.7% |
| CCCn1c(=O)c(-c2ccccc2)c(O)c2ccccc21 | -13.5% |
| CC(C)(C)NC(=O)C(c1ccco1)N(Cc1ccc2c(c1)OCO2)C(=O)Cn1nnc2ccccc21 (stereo not given) | 48.8% |
| Cc1cc2nc(C)n(CCCNC(=O)Nc3ccccc3)c2cc1C | 20.3% |
| O=S(=O)(NCc1cccnc1)c1ccc(Br)s1 | 60.4% (active) |
| Clc1ccc(COn2c(-c3ccc(Cl)cc3Cl)nc3ncccc32)cc1 | 96.6% (active) |
| CCOc1ccc(OCc2ccc(C(=O)Nc3cccc(C)n3)o2)cc1 | 35.8% |
| CCOC(=O)N1CCC(NC(=O)CCc2cn(C)c3ccccc23)CC1 | 15.5% |
| Cc1cccc(NC(=O)Nc2cccc(Oc3c(F)c(F)c(F)c(F)c3F)c2)c1 | 0.7% |
| Cc1ccc2[nH]c(=O)c(CN(CCCN(C)C)C(=O)Nc3cccc(Cl)c3)cc2c1 | -4.4% |
| COc1ccc(OC)c(C(=O)c2ccc(C(=O)O)cc2)c1 | -2.7% |
| CCOc1nnc(C)c2c(C)n(-c3cccc(Cl)c3)nc12 | 45.7% |
| O=C(Cn1c(=S)nc2ccccn21)N1CCc2ccccc2C1 | 23.6% |
| CCOC1CCCCC1NS(=O)(=O)c1ccc(Cl)cc1 (stereo not given) | 69.5% (active) |
| COc1ccc(Nc2cc(C)nc(-n3nc(C)cc3C)n2)cc1 | 46% |

| SMILES | inhibition |
| --- | --- |
| COc1ccc(CNC(=O)c2c(C)cc(=O)oc2C)cc1OC | 5.4% |
| O=C1CCC(C(=O)Nc2ccc(OC(F)F)cc2)N1 (stereo not given) | 0% |
| COc1ccc(OC)c(NC(=O)CCN2CCC(C)CC2)c1 | 89.8% (active) |
| Cc1cc(-c2ccccc2)n2nc(C)c(-c3ccccc3)c2n1 | 30.7% |
| COC(=O)Cn1c2ccc(C)cc2c2nc(C)sc21 | -3.3% |
| CN(C(=O)COc1nnc(-c2cccs2)c(-c2cccs2)n1)c1ccccc1 | 75.5% (active) |
| N#Cc1ccc(-c2ccc(Cl)cc2)nc1Oc1ccc(F)cc1 | 41.8% |
| Cc1sc2c(c1C)c(=O)n(-c1ccccc1)c1nncn21 | -7.8% |
| Clc1ccc(CSc2nnc(/C=C/c3ccccc3)o2)c(Cl)c1 | 1.6% |
| O=C(CCCN1C(=O)CSc2ncccc21)N1CCN(c2cccc(C(F)(F)F)c2)CC1 | 34% |
| Cn1c(=O)cc(OCCCC(=O)N2CCN(c3ccccn3)CC2)c2ccccc21 | 30.2% |
| Cc1ccc(OS(=O)Nc2cccc3nccnc23)cc1 (stereo not given) | 38.8% |
| CCS(=O)(=O)Nc1ccc(C2=NN(S(=O)(=O)c3ccc(F)cc3)C(c3ccco3)C2)cc1 (stereo not given) | 82.8% (active) |
| CCOc1cccc(NC(=O)C2CCCN(S(=O)(=O)c3ccc(OC)cc3)C2)c1 (stereo not given) | 48.2% |
| O=C(Oc1cccnc1)c1cc2ccccc2oc1=O | -9.9% |
| CC(=O)Nc1cc2ccc(OC(C)=O)cc2oc1=O | 8% |
| C=C(Br)CN1CCN(CC(=C)Br)CC1 | 9.1% |
| CCOC(=O)c1sc(NC(=O)CSc2ncccn2)c(C#N)c1C | 6.5% |
| Cc1ccccc1Nc1nnc(C)c(=O)[nH]1 | 0.4% |
| COCCNC(=O)C(c1ccc(C)o1)N(Cc1ccccc1)C(=O)Cn1nnc2ccccc21 (stereo not given) | 29.3% |
| COc1ccccc1Cn1c(=S)[nH]c2cc(C(=O)N3CCN(C)CC3)ccc2c1=O | -10.4% |
| O=C(CSCc1ccccc1Cl)NNC(=O)c1ccccc1 | 40.1% |
| COc1cc(C2C(C(=O)c3ccc(C)o3)=C(O)C(=O)N2Cc2cccnc2)ccc1O (stereo not given) | -12.6% |
| O=C(O)c1ccc(F)c(S(=O)(=O)Nc2ccccc2)c1 | 7.1% |
| COc1ccc(Cl)cc1NC(=O)C1CC(=O)N(c2ccc(F)cc2)C1 (stereo not given) | 74.3% (active) |
